# RORg inh = inhibitors of mouse ROR gamma transcriptional activity; P51450; Drosophila S2 Gal4-RORgamma UAS-luciferase reporter, 20 h; Potency, µM (highest dose often 53.6 µM), without a hit: top-dose activity change, negative = inhibition, usual class: inhibitors; 5.4% of 310,000 active; note: potency is the fitted concentration of half-maximal effect; nearly all actives have a fitted effect of over 60% in size
# Target sequence (P51450 whole entry, looked up, the tested form may be a part): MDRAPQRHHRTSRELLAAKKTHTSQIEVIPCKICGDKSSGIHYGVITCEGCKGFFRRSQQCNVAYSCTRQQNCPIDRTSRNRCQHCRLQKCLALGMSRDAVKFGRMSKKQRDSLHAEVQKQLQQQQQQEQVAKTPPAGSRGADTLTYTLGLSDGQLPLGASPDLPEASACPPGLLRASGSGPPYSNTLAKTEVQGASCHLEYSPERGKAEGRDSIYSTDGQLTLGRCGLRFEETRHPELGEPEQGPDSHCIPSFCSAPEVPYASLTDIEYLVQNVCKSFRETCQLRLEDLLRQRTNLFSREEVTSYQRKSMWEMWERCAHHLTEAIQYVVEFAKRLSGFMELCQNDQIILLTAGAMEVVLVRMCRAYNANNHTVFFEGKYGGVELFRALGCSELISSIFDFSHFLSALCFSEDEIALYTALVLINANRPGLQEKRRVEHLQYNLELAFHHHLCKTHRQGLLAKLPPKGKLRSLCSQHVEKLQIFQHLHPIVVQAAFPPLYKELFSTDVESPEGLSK
#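 Using a luciferase readout, inhibitors were identified by reduced reporter activity in Drosophila cells coexpressing a copper-inducible Gal4–ROR gamma fusion and UAS-driven Photinus luciferase, incubated 20 hr after 700 uM copper sulfate.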
# Gal4-VP16 FLuc = inhibits Gal4-VP16 luciferase reporter, ROR gamma counter-screen | 3.5% of 310,000 active | Drosophila S2 Gal4-VP16 UAS-luciferase, luminescence, 20 h | Potency, µM (titrated, usually from 53.6 µM), for inactives: at the top dose activity, negative = inhibition, most hits filed as inhibitors;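 note: Gal4-VP16 expression switched on by copper sulfate through the metallothionein promoter; potency is the fitted concentration of half-maximal effect; nearly all actives have a fitted effect of over 50% in size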
# IL1B secr inh = inhibitors of inflammasome signaling (IL-1 beta secretion). THP-1 LPS/ATP IL-1B secretion, AlphaLISA, 16 h; active compounds read low. activity change, % at 57.5 µM. 4.7% of 360,000 active; in the data active = activity change below about -50%; inconclusive = mostly about -30% to -49%
#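 THP-1 cells pretreated 1 hr with compounds (up to 57.5 uM final), then stimulated with LPS (250 ng/mL final) plus ATP (1.25 mM final); secreted IL-1B measured by AlphaLISA after 16 hr, decreased signal indicating inhibition.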
# DT40 TDP1 no CPT = qHTS for Inhibitors of human tyrosyl-DNA phosphodiesterase 1 (TDP1): qHTS in cells in absence of CPT; DT40 Tdp1-/- hTDP1 cells, no CPT, ATP luminescence, 48 h; Potency, µM (highest dose often 46.2 µM), inactives show at the highest dose activity change, negative = growth inhibition, actives largely listed as inhibitors; 15% of 420,000 active; AID 686978, 2013; note: potency is the fitted concentration of half-maximal effect; nearly all actives have a fitted effect of over 55% in size
#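 Stably hTDP1-transfected Tdp1-null chicken DT40 cells were treated with library compounds minus camptothecin and grown for at least 48 hr at 37 °C, after which cellular ATP was quantified by luminescence.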
# ELG1 repair inh = ELG1-dependent DNA repair inhibition | 2.3% of 330,000 active | Potency, µM (highest dose often 46.1 µM), for inactives: at the top dose activity change, negative = inhibition, actives largely listed as inhibitors | HEK293T ELG1-luciferase reporter, luminescence, 16 h; DNA damage induced by 5-fluorouridine; note: potency is the fitted concentration of half-maximal effect; nearly all actives have a fitted effect of over 55% in size
#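 DMSO vehicle served as the neutral condition. Each well held 2,000 cells given 5-fluorouridine plus compound; after 16 hr at 37 °C/5% CO2, ONE-Glo was added and luciferase measured 30 min later.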
# DT40 TDP1 CPT = DT40-hTDP1 cell growth loss with CPT; chicken DT40 Tdp1-/-;hTDP1 cells + 20 nM CPT, ATP luminescence, 48 h; 12% of 420,000 active; Potency, µM (titrated, usually from 46.2 µM), for the others: at the top dose activity change, negative = growth inhibition, most hits filed as inhibitors; note: potency is the fitted concentration of half-maximal effect; nearly all actives have a fitted effect of over 55% in size
#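 Cell growth measured by CellTiter-Glo luminescence after a minimum 48 h, 37 C compound exposure with 20 nM CPT in Tdp1-knockout DT40 cells stably expressing hTDP1, seeded 400/well; qHTS titration format.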
# * marks the source's active call; other numbers are inactive results; u = inconclusive; x = not tested or not shown; [ ] = dose if it differs, or a comment. Hits are enriched below; roughly 21% of the tested compounds scored in any of these assays. Unless noted, calls come from the whole dose curve; as a rule, active = well fitted curve in the direction sought with a large enough effect; inconclusive = small, poorly fitted or top-dose-only effect, or another doubt; inactive = no such curve, though single readings can be large; an effect the other way counts as inactive or inconclusive. % is set by controls: 0 for no effect and ±100 for the full control effect.
SMILES,RORg inh,Gal4-VP16 FLuc,IL1B secr inh,DT40 TDP1 no CPT,ELG1 repair inh,DT40 TDP1 CPT
COc1cccc(C(NC(C)=O)c2nc(-c3ccc4ccccc4c3)cs2)c1 (configuration not stated),x,x,-6,u,x,18µM*
Clc1ccc(CN2CCSCC2)cc1Cl,38%,-1%,0,3%,9%,-4%
C[C@H](NC(=O)c1nc[nH]c1C(=O)N[C@@H](Cc1ccccc1)C(=O)OCc1ccccc1)C(=O)OC(C)(C)C,u,u,14,-28%,-2%,u
O=C(N/N=C/c1ccc([N+](=O)[O-])cc1)c1cccnc1,u,2%,9,-23%,13%,-21%
C/C=C/c1ccc(OCC(O)CN2CCCCC2CC)c(OC)c1 (configuration not stated),11%,-9%,-10,-28%,7%,11%
CCOC(=O)c1c(Nc2cccc(O)c2)nnc(-c2ccccc2)c1-c1ccccc1,x,x,x,23µM*,x,u
Cc1ccc(C2C3CN(C(C)C)CC=C3C(C#N)=C(N)C2(C#N)C#N)cc1 (configuration not stated),-17%,16%,-3,13µM*,-16%,16µM*
Cc1c(NC(=O)COC(=O)c2ccc(Cl)nc2)c(=O)n(-c2ccccc2)n1C,x,x,-13,-7%,0%,4%
O=C(NC1CCCC1)C(c1ccccn1)N(C(=O)c1csnn1)C1CCCCC1 (configuration not stated),49%,-3%,37,u,0%,21µM*
COc1ccccc1NC(=O)CSc1ncc2c(n1)-c1cc(Cl)ccc1N(C)S2(=O)=O,x,x,x,10µM*,x,7.3µM*
CC1CCC/C(=N\NC(=S)Nc2ccccc2)C1 (configuration not stated),7.9µM*,u,-26,10µM*,u,8.2µM*
COc1ccc(NC(=O)COc2nsnc2N2CCOCC2)c(OC)c1,1%,6%,4,-10%,2%,-26%
Cc1nn(-c2ccccc2)c(C)c1/C=N/n1cnnc1,5%,-9%,43,2%,u,21%
CCNc1nc(NCC)nc(N/N=C/c2ccccc2)n1,14µM*,-10%,7,0%,-5%,3%
CCc1nc2ccc(Cc3ccc4nc(CC)[nH]c4c3)cc2[nH]1,33%,-24%,-10,23µM*,-25%,13µM*
ClC1(Cl)CC1CSc1nnc(-c2ccncc2)o1 (configuration not stated),32%,23%,-14,u,u,-25%
O=C(NCCc1ccccc1)c1nc2nc(-c3cccs3)cc(C(F)(F)F)n2n1,37%,-16%,0,29µM*,u,21µM*
CC(O)[C@H]1CC[C@H]2[C@@H]3CC[C@@H]4C[C@@H](O)CC[C@]4(C)[C@H]3CC[C@]12C (some centres not stated),x,x,x,-9%,x,-1%
O=C(CCCN1C(=O)/C(=C\c2cccs2)SC1=S)Nc1ccccn1,u,u,9,16µM*,u,u
CC1CCN(C(=O)CCN2C(=O)C3C4C=CC(C4)C3C2=O)CC1 (configuration not stated),0%,-6%,9,-4%,1%,15%
Cc1ccc(/C=N\Nc2nc3ccc(Cl)cc3[nH]2)o1,6.3µM*,13µM*,u,21µM*,u,u
COc1ccccc1C(=O)Nc1nc2ccccc2[nH]1,0.25µM*,0.5µM*,-25,1.8µM*,u,4.6µM*
O=C(CCCn1c(=S)[nH]c2ccccc2c1=O)N1CCN(c2cccc(Cl)c2)CC1,u,-2%,21,18µM*,-19%,16µM*
O=C(O)[C@H](O)[C@@H](O)[C@H](O[C@@H]1O[C@H](CO)[C@H](O)[C@H](O)[C@H]1O)[C@H](O)CO,x,x,x,3%[21.1 µM],x,-1%[21.1 µM]
CCn1c(SCC(=O)NC2CCCC2)nnc1C(C)C,-2%,1%,-6,-5%,4%,3%
SMILES,RORg inh,Gal4-VP16 FLuc,IL1B secr inh,DT40 TDP1 no CPT,ELG1 repair inh,DT40 TDP1 CPT
CC1CCOC(c2coc3ccccc3c2=O)O1 (configuration not stated),u,u,-4,-10%,u,-4%
CC(NC(=O)/C(C#N)=C/c1ccc(N2CCOCC2)cc1)c1ccccc1 (configuration not stated),2%,u,u,9.2µM*,-4%,13µM*
CC[C@H](C)[C@@H](NC(=O)O[C@@H]1C(=O)c2ccc(OC)cc2O[C@H]1c1ccc2c(c1)OCO2)C(=O)OC,31%,4%,x,x,x,x
CCOC(=O)c1ccc(NC(=O)c2c(NCc3cc(OC)ccc3OC)sc3c2CCC3)cc1,x,x,x,u,x,16µM*
COc1ccc(Br)cc1S(=O)(=O)NCCCN1CCOCC1,-12%,0%,-12,-14%,-3%,-8%
COc1ccc(/C=C/C(=O)NC(=S)NNC(=O)c2cccnc2)cc1OC,1%,-5%,0,-26%,12%,-10%
CC(C)[C@H](NC(=O)N1c2ccccc2NC(=O)[C@@H]1C(C)C)C(=O)N[C@H](Cc1ccccc1)C(=O)O,21%,-1%,-1,0%,17%,3%
CC1CC(OC(=O)C(O)c2ccccc2)CC(C)(C)C1 (configuration not stated),13%,-25%,x,7.5µM*,x,u
OC(c1ccc(Cl)cc1)c1ncc(-c2cccc(F)c2)[nH]1 (configuration not stated),x,x,-9,u,x,u
CCN1c2ccccc2NC2N=C(OC)C(c3ccccc3)C21 (configuration not stated),-8%,-14%,43,13µM*,u,12µM*
Cc1cc(C(=O)Nc2ccc(N3CCCC3)c(Cl)c2)ccc1[N+](=O)[O-],u,-2%,x,18µM*,-23%,u
O=C(O)c1ccc(N/N=C/c2ccnc3ccccc23)cc1,u,u,u,-29%,u,-29%

# Source: PubChem BioAssay (National Center for Advancing Translational Sciences (NCATS))
